Inconclusive results are not listed. Active and inactive are the calls of the source. Unless noted, calls come from the whole dose curve; as a rule, active = well fitted curve in the direction sought with a large enough effect in the repeat runs; inconclusive = weak or mixed curves; inactive = no such curve, though single readings can be large; an effect the other way counts as inactive or inconclusive.
Tests used:
[1] = qHTS assay to identify small molecule agonists of the vitamin D receptor (VDR) signaling pathway - cell viability counter screen (AID 743224); note: nearly all actives have a fitted effect of over 50% in size; note: potency is the fitted concentration of half-maximal effect
In short: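 Viability is measured in the same wells as the VDR-bla reporter assay: after 16 h compound treatment and 2 h substrate loading, CellTiter-Glo is added and luminescence read 30 min later.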

[2] = qHTS assay to identify small molecule antagonists of the vitamin D receptor (VDR) signaling pathway - cell viability counter screen (AID 743225); note: nearly all actives have a fitted effect of over 50% in size; note: potency is the fitted concentration of half-maximal effect
In short: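 Viability counter screen run in the same wells as the beta-lactamase reporter assay: HEK 293T VDR-UAS-bla cells, 16 h compound exposure at 37C with 3 nM (final) 1-alpha,25-dihydroxyvitamin D3. CellTiter-Glo luminescence, 30 min, room temperature.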

[3] = qHTS assay to identify small molecule agonists of the NFkB signaling pathway (AID 1159509; active = well fitted curve in the direction sought with a large enough effect in the signal ratio in the repeat runs, not every such curve was filed as active; the % refers to the signal ratio)
In short: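 ME-180 NFkB-bla, 2,000 cells/well, overnight plating; cpd pinned in DMSO, 5 h 37 C; B/G FRET substrate 1.5 h RT; ex 405, em 460/530 nm.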

[4] = qHTS assay to identify small molecule agonists of the endoplasmic reticulum stress response signaling pathway (AID 1159516; active = well fitted activation curve with a large enough effect in the signal ratio in the repeat runs, not every such curve was filed as active; the % refers to the signal ratio)
In short: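 Tox21 10K library screened in quantitative HTS format on ESRE-bla HeLa cells, a beta-lactamase reporter under ER stress response element control; 5 hr treatment, FRET read.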

[5] = qHTS assay to identify small molecule agonists of the endoplasmic reticulum stress response signaling pathway - cell viability counter screen (AID 1159517; calls by dose curve; note: nearly all actives have a fitted effect of over 50% in size)
In short: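 ESRE-bla HeLa cells, 1,500 per well, seeded overnight then treated with compounds for 5 hr at 37 C. After the beta-lactamase read, viability in the same wells is measured by CellTiter-Glo luminescence after 30 min at room temperature.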

[6] = qHTS assay to identify small molecule antagonists of the retinoid-related orphan receptor gamma (ROR-gamma) signaling pathway - cell viability counter screen (AID 1159520); note: nearly all actives have a fitted effect of over 50% in size
In short: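 Tet-on ROR gamma CHO cells were given compounds for 2 hr, then doxycycline hyclate at 1 uM final, and incubated 16 hr at 37 C. Viability was measured as ATP content by CellTiter-Glo luminescence.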

[7] = target: Nuclear receptor ROR-gamma (Homo sapiens) (UniProt P51449); assay: qHTS assay to identify small molecule antagonists of the retinoid-related orphan receptor gamma (ROR-gamma) signaling pathway (AID 1159521; note: nearly all actives have a fitted effect of over 50% in size; note: potency is the fitted concentration of half-maximal effect)
In short: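 Luminescence readout (ONE-Glo, 30 min RT) after 16 h doxycycline induction; loss of signal scored as antagonism. CHO cells with TET-inducible RORγ and RORE-LUC reporter; compounds added 2 h before 1 uM final doxycycline.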

[8] = qHTS assay to identify small molecule agonists of the AP-1 signaling pathway - cell viability counter screen (AID 1159525; calls by dose curve; note: nearly all actives have a fitted effect of over 55% in size)
In short: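 AP-1-bla ME-180 cells in Opti-MEM with 0.5% dialyzed FBS, compound exposure 5 h at 37 C in 15-point titration. Viability read in the same wells as ATP content by CellTiter-Glo luminescence, normalised to tetra-n-octylammonium bromide and DMSO controls.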

[9] = qHTS assay to identify small molecule agonists of the AP-1 signaling pathway (AID 1159526; calls by dose curve)
[10] = target: Retinoic acid receptor RXR-alpha (Homo sapiens) (UniProt P19793); assay: qHTS assay to identify small molecule agonists of the RXR signaling pathway (AID 1159527; calls by dose curve; note: nearly all actives have a fitted effect of over 35% in size)
In short: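 Agonist mode; 9-cis retinoic acid positive control. HEK 293T UAS-bla reporter cells, 2% charcoal-stripped FBS, 16 hr compound exposure at 37 C/5% CO2. LiveBLAzer B/G FRET substrate 2 hr RT; ex 405, em 460/530 nm.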

[11] = qHTS assay to identify small molecule agonists of the RXR signaling pathway - cell viability counter screen (AID 1159529); note: nearly all actives have a fitted effect of over 50% in size; note: potency is the fitted concentration of half-maximal effect
In short: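 Luminescence from CellTiter-Glo (30 min, RT) measured viability in the same wells as the beta-lactamase reporter readout. Cells: GeneBLAzer RXR-alpha HEK 293T, 2% charcoal-stripped FBS. Compound exposure 16 hr, 37 C.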

[12] = qHTS assay to identify small molecule antagonists of the retinoid acid receptor (RAR) signaling pathway - cell viability counter screen (AID 1159551); note: nearly all actives have a fitted effect of over 35% in size
In short: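 Cytotoxicity counter screen in C3RL4 cells: 6 h compound exposure with 1 uM retinol (final), viability from cellular ATP by luminescence.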

[13] = qHTS assay to identify small molecule antagonists of the retinoic acid receptor (RAR) signaling pathway (AID 1159552; note: nearly all actives have a fitted effect of over 50% in size; note: potency is the fitted concentration of half-maximal effect)
In short: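 Luminescence from a RARE luciferase reporter in C3RL4 cells served as read-out. Cells received compounds together with 1 uM final retinol and incubated 6 hr at 37 C before detection reagent was added for 30 min at room temperature.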

[14] = qHTS assay to identify small molecule agonists of the retinoic acid receptor (RAR) signaling pathway (AID 1159553); conditions: C3RL4 RARE luciferase reporter, agonist, 6 h; activation: at 73.3 µM (top of the series)
In short: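 Agonist activity was scored in C3RL4 cells bearing a retinoic acid response element luciferase construct. Cells were treated with compounds for 6 hr at 37 C, and luciferase signal was measured as luminescence.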

[15] = qHTS assay to identify small molecule agonists of the NFkB signaling pathway - cell viability counter screen (AID 1159515; calls by dose curve; note: nearly all actives have a fitted effect of over 55% in size)
In short: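 Multiplexed viability readout: after the 5 hr compound exposure and 1.5 hr FRET substrate step, CellTiter-Glo reagent went into the same NFkB-bla ME-180 wells; ATP luminescence was measured after 30 min at room temperature.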

[16] = qHTS assay to identify small molecule antagonists of the estrogen related receptor (ERR) signaling pathway (AID 1224819)
In short: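 Compounds dissolved in DMSO were pin-transferred onto ERR cells that had been plated 6 h earlier, and cells were then incubated 18 h at 37 C; signal was luciferase luminescence via One-Glo.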

[17] = qHTS assay to identify small molecule agonists of the estrogen related receptor (ERR) signaling pathway (AID 1224820)
In short: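 Cells: ERR line from NTP, 2,000/well. Pre-incubation 6 h, 37 C/5% CO2. Compound (DMSO) pin transfer, 18 h 37 C. One-Glo, 30 min RT, luminescence.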

[18] = test system: estrogen-related receptor alpha (ERRalpha) with PGC-1alpha coactivator, human; assay: qHTS assay to identify small molecule antagonists of the estrogen related receptor signaling pathway with the pleiotropic PPARgamma coactivator (PGC) (AID 1224821; calls by dose curve)
In short: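 Luminescent read-out (One-Glo, 30 min at room temperature) following 18 h treatment of PGC/ERR cells at 37 C with compounds delivered in DMSO. Cells had settled 6 h at 37 C/5% CO2 before dosing.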

[19] = qHTS assay to identify small molecule antagonists of the estrogen related receptor signaling pathway with the pleiotropic PPARgamma coactivator (PGC) cell viability counter screen (AID 1224822;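 note: viability read after 17.5 h compound exposure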)
In short: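 Seed PGC/ERR cells (2,000/well); incubate 6 h at 37 C/5% CO2; pin-transfer compounds in DMSO; incubate 17.5 h at 37 C; add CellTiter-Fluor; after 30 min read fluorescence.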

[20] = qHTS assay to identify small molecule agonists of the estrogen related receptor signaling pathway with the pleiotropic PPARgamma coactivator (PGC) (AID 1224823)
In short: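 Steps: plate PGC/ERR cells at 2,000 cells/well; incubate 6 h, 37 C/5% CO2; pin-transfer compounds (DMSO); incubate 18 h, 37 C; add One-Glo; 30 min RT; read luminescence.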

Measured: Potency

Chain of Retinoic acid receptor RXR-alpha (Homo sapiens) (P19793 whole entry, looked up): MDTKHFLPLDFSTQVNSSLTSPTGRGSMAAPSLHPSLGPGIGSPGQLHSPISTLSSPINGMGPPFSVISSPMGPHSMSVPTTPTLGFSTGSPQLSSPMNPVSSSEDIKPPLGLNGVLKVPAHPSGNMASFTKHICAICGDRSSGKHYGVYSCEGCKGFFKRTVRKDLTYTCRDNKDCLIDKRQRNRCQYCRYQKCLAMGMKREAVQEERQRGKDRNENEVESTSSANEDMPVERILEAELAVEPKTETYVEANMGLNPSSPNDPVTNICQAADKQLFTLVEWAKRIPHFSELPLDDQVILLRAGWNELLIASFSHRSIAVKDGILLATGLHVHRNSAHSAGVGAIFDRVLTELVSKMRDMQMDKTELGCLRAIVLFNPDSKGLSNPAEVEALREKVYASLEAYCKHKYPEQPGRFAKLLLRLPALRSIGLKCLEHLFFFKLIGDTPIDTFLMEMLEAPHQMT

COc1cc(C(=O)NCCCCCC(=O)O)cc(OC)c1OC
inactive: [1] | [2] | [3] | [4] | [5] | [6] | [7] | [8] | [9] | [10] | [11] | [12] | [13] | [14]

CCC1CO1 (stereo unspecified)
inactive: [1] | [3] | [4] | [5] | [6] | [7] | [8] | [9] | [10] | [11] | [12] | [13] | [14]

CCCCCCCC/C=C\CCCCCCCCCCCC(=O)O
inactive: [1] | [2] | [3] | [4] | [5] | [6] | [7] | [8] | [9] | [10] | [11] | [12] | [13] | [14]

NC(=O)c1ccncc1
inactive: [1] | [2] | [3] | [4] | [5] | [6] | [7] | [8] | [9] | [10] | [11] | [12] | [13] | [14]

CCCCCCC(C)(C)C(=O)O
inactive: [2] | [3] | [4] | [5] | [6] | [7] | [8] | [9] | [10] | [11] | [12] | [14]

C=C1CCC2CC1C2(C)C (stereo unspecified)
inactive: [1] | [3] | [4] | [5] | [6] | [7] | [8] | [9] | [10] | [11] | [12] | [13] | [14]

Oc1ccc(Cl)c2cccnc12
inactive: [3] | [15] | [7] | [8] | [12] | [13]
active: [1] 0.376 µM

O=C(/C=C/c1ccc(O)c(O)c1)O[C@@H]1C[C@@](OC(=O)/C=C/c2ccc(O)c(O)c2)(C(=O)O)C[C@@H](O)[C@@H]1O
inactive: [1] | [2] | [3] | [4] | [5] | [6] | [7] | [8] | [9] | [10] | [11] | [12] | [14]

OCCN1CCN(CCCN2c3ccccc3Sc3ccc(Cl)cc32)CC1
inactive: [3] | [15] | [16] | [17] | [18] | [19] | [20]
active: [2] 23.9 µM | [11] 16.9 µM | [13] 29.8 µM

O=C=Nc1cccc(C(F)(F)F)c1
inactive: [3] | [4] | [5] | [6] | [7] | [8] | [9] | [10] | [12]

Cc1cc(O)c(C)c(C)c1O
inactive: [3] | [4] | [5] | [6] | [7] | [8] | [9] | [10] | [11] | [12]
active: [1] 29.8 µM

C[C@@H]1CN(CCCn2c3ccccc3c3ccccc32)C[C@H](C)N1
active: [1] 26.6 µM | [11] 23.9 µM | [13] 33.5 µM
inactive: [3] | [15] | [8] | [9]

Cc1ccc(C(C)(C)O)cc1
inactive: [1] | [2] | [3] | [4] | [5] | [6] | [7] | [8] | [9] | [10] | [11] | [12]

O=C(O)CCCCCCCCCCCBr
inactive: [1] | [3] | [4] | [5] | [6] | [7] | [8] | [9] | [10] | [12] | [13]

O=c1[nH]c2ccc(Cl)cc2o1
inactive: [1] | [2] | [3] | [4] | [5] | [6] | [7] | [8] | [9] | [10] | [11] | [12] | [14]

Brc1cc2ccccc2c2ccccc12
active: [7] 21.8 µM
inactive: [1] | [2] | [3] | [15] | [8] | [13] | [14]

— PubChem BioAssay (Tox21)
